Assay results taken from PubChem BioAssay (NCATS).
Inconclusive results are not listed. A call without a number means that no potency is given here. Unmarked numbers belong to inactive results. Active and inactive are the calls of the source. Calls come from the whole dose curve; as a rule, active = well fitted inhibition curve with a large enough effect; inconclusive = small, poorly fitted or top-dose-only effect; inactive = no such curve, though single readings can be large or run the other way.

Biological target: Retinaldehyde dehydrogenase 3 (Homo sapiens) (UniProt P47895)
Test: qHTS for Inhibitors of the Aldehyde Dehydrogenase Family (ALDH1A3) Primary screen (AID 2061315)
Conditions: ALDH inhibition qHTS; series mostly up to 56 µM

**Q.** With `NC(=O)C1CCN(c2nnc(-c3ccc(Br)cc3)s2)CC1` as the molecule, how does the Potency read?
**A.** The Potency was “inactive”.

**Q.** `COc1cccc(C2c3c(ncn(-c4ccccc4C(C)(C)C)c3=N)Oc3ccc4ccccc4c32)c1` (stereo not given) was tested. Which Potency did it give?
**A.** The Potency was “inactive”.

**Q.** With `COc1cccc(CNc2ccc([S+](=O)([O-])Nc3ccccc3)cc2)c1Cl` as the molecule, how does the Potency read?
**A.** Its Potency is “inactive”.

**Q.** How did the Potency turn out when `Cc1cnc(-c2ccccc2C(C)C)nc1NCc1cccnc1` was run?
**A.** Its Potency is “inactive”.

**Q.** For `CC(=O)Oc1ccc(C2(c3ccc(OC(C)=O)cc3)Oc3ccccc3NC2=O)cc1`, which Potency is on record?
**A.** Its Potency is “inactive”.

**Q.** With `O=C(Nc1ccc(S(=O)(=O)Nc2nccs2)cc1)C1CCC2(CC1)CC2` as the molecule, how does the Potency read?
**A.** Its Potency is “inactive”.

**Q.** With `CCNC(=O)c1ccc(-c2ccc3ncnc(NCc4nccs4)c3c2)o1` as the molecule, how does the Potency read?
**A.** Its Potency is “inactive”.

**Q.** For `O=C1CCCC2=C1C1(CCCOC1)N=C(Nc1nc3ccccc3o1)N2` (stereo not given), which Potency is on record?
**A.** The Potency was “inactive”.

**Q.** `C=C(C)C(=O)O[C@H]1[C@H]2C(=C)C(=O)O[C@@H]2C[C@@H](C)[C@@H]2O[C@@H]2C(=O)[C@](C)(O)[C@@H]1OC(=O)C(=C)C` was tested. Which Potency did it give?
**A.** The Potency was “inactive”.

**Q.** Which Potency does the source give for `COc1cccc(NC(=S)N2CCN(c3ccccc3C(F)(F)F)CC2)n1` here?
**A.** The Potency was “inactive”.

**Q.** `Cc1cc(C)n2ncc(C(=O)Nc3ccc(Br)cc3)c2n1` was tested. Which Potency did it give?
**A.** Its Potency is “inactive”.

**Q.** How did the Potency turn out when `Cn1nnnc1Sc1ncnc2scc(-c3cccc(C(F)(F)F)c3)c12` was run?
**A.** Its Potency is “inactive”.

**Q.** `COc1cccc(-c2ccc3ncnc(N(C)Cc4ccco4)c3c2)c1` was tested. Which Potency did it give?
**A.** Its Potency is “inactive”.

**Q.** `CCCn1c(C)nc2c(Nc3ccccc3)nc(C)nc21` was tested. Which Potency did it give?
**A.** The Potency was “inactive”.

**Q.** With `O=C(Nc1nnc(-c2ccco2)o1)c1ccc(C(F)(F)F)cc1` as the molecule, how does the Potency read?
**A.** The Potency was “inactive”.

**Q.** For `c1ccc(-n2cc(-c3nnc4n3CCCCC4)c3ccccc32)cc1`, which Potency is on record?
**A.** The Potency was “inactive”.

**Q.** `Fc1cc(F)cc(Nc2nc(Cl)nc(NC3CCCC3)n2)c1` was tested. Which Potency did it give?
**A.** Its Potency is “inactive”.

**Q.** How did the Potency turn out when `Cc1cnc(-c2ccccc2C(C)C)nc1NC(C)c1ccc(-c2cccnc2)cc1` (stereo not given) was run?
**A.** Its Potency is “inactive”.

**Q.** How did the Potency turn out when `O=S(=O)(NCC1CN(S(=O)(=O)c2ccc3c(c2)OCCO3)C1)c1c(F)cccc1F` was run?
**A.** The Potency was “inactive”.

**Q.** `Cc1ccc(OCCn2c(CCNC(=O)c3ccccc3Br)nc3ccccc32)cc1` was tested. Which Potency did it give?
**A.** The Potency was “inactive”.

**Q.** For `Cc1ccnc(NC(=S)N2CCN(c3ncc(C(F)(F)F)cc3Cl)CC2)c1`, which Potency is on record?
**A.** The Potency was “inactive”.

**Q.** With `Cc1cnc(-c2ccccc2C(F)F)nc1NCC1CN(c2cnccn2)C1` as the molecule, how does the Potency read?
**A.** The Potency was “inactive”.

**Q.** Which Potency does the source give for `Cc1cccc(CNc2ncnc3ccc(-c4ccccc4Cl)cc23)c1` here?
**A.** Its Potency is “inactive”.

**Q.** `Oc1ccc(-c2nn[nH]n2)c2cccnc12` was tested. Which Potency did it give?
**A.** Its Potency is “inactive”.

**Q.** For `Cc1ccc(OCCn2c(CCNC(=O)c3cccc(C#N)c3)nc3ccccc32)cc1`, which Potency is on record?
**A.** Its Potency is “inactive”.

**Q.** Which Potency does the source give for `O=C(O)c1ccc2c(c1)C(=O)N([C@@H](Cc1ccc(O)cc1)C(=O)O)C2=O` here?
**A.** Its Potency is “inactive”.

**Q.** How did the Potency turn out when `Cc1ccc(S(=O)(=O)Nc2ccccc2C(=O)Nc2nc(-c3ccccc3)c(Br)s2)cc1` was run?
**A.** The Potency was “inactive”.

**Q.** How did the Potency turn out when `CN(c1cccc2cccnc12)S(=O)(=O)c1ccccc1` was run?
**A.** The Potency was “inactive”.

**Q.** `CC(=O)O[C@H]1CC(C)(C)CC2[C@]13CO[C@@]21CCC2[C@@]4(C)CC[C@H](O[C@@H]5OC[C@H](O[C@@H]6O[C@H](CO)[C@@H](O)[C@H](O)[C@H]6O[C@@H]6OC[C@@H](O[C@@H]7O[C@H](CO)[C@@H](O)[C@H](O)[C@H]7O)[C@H](O)[C@H]6O)[C@H](O)[C@H]5O[C@@H]5O[C@H](CO)[C@@H](O)[C@H](O)[C@H]5O)[C@@](C)(CO)C4CC[C@@]2(C)[C@]1(C)C[C@H]3O` (stereo not given in full) was tested. Which activity change, negative = inhibition did it give?
**A.** The activity change, negative = inhibition was 11.1% [at 11.2 µM].

**Q.** Which Potency does the source give for `N#CN1CCC(NS(=O)(=O)c2ccc(C(F)(F)F)cc2)C1` (stereo not given) here?
**A.** Its Potency is “inactive”.

**Q.** Which Potency does the source give for `C(=Nc1cccnc1)c1cccs1` here?
**A.** The Potency was “inactive”.

**Q.** With `Fc1cccc(Nc2nc(-c3ccncc3)nc3ccccc23)c1` as the molecule, how does the Potency read?
**A.** Its Potency is “inactive”.

**Q.** For `C=C(C)C(=O)OC1C(OC(C)=O)/C(C=O)=C\CC/C(CO)=C/C2OC(=O)C(=C)C21` (stereo not given), which Potency is on record?
**A.** Its Potency is “inactive”.

**Q.** For `O=C(Cc1ccc(Cl)c(Cl)c1)Nc1ccc([S+](=O)([O-])Nc2ccccn2)cc1`, which Potency is on record?
**A.** The Potency was “inactive”.

**Q.** For `Cc1cccc(-n2cnc3cc(C(=O)N4CCCCC4)ccc32)c1`, which Potency is on record?
**A.** The Potency was “inactive”.

**Q.** With `CCN1CCCC1Cn1c(-c2ccccc2)nc2c(N3CCOCC3)nc(C)nc21` (stereo not given) as the molecule, how does the Potency read?
**A.** The Potency was “inactive”.

**Q.** `COc1cc(-c2ncn(/C=C\C(=O)OC(C)C)n2)cc(C(F)(F)F)c1` was tested. Which Potency did it give?
**A.** The Potency was “inactive”.

**Q.** How did the Potency turn out when `CC(C)N1CCc2c(sc(NC(=O)C3CCCC3)c2-c2nc3ccccc3s2)C1` was run?
**A.** Its Potency is “inactive”.

**Q.** `COc1cc(O)c(C(CC(=O)N2CCCC2)c2ccc3c(c2)OCO3)c(OC)c1` (stereo not given) was tested. Which Potency did it give?
**A.** Its Potency is “inactive”.

**Q.** With `Cc1sc(NC(=O)Cc2ccc3c(c2)OCO3)nc1-c1ccc2c(c1)CCN2C(=O)c1ccccc1F` as the molecule, how does the Potency read?
**A.** Its Potency is “inactive”.
